# Hits are enriched below; roughly 4.1% of the tested compounds scored in any of these assays.
# hgDAF12 agonist – agonists of H. glycines DAF-12 nuclear receptor; HEK293 GAL4-hgDAF12 UAS-luciferase reporter, agonist luminescence; normalized to butyrate control; activation, % at 6.8 µM; 370,000 tested, 1.8% active; AID 687014;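 active = activation above a cutoff set at the mean of all screened compounds plus 3 SD, cut at about 10% in these data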;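 also: 0% = DMSO wells and 100% = sodium butyrate wells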
# DAX1 inh-1 – inhibitors of human orphan nuclear receptor DAX1 (NR0B1) | P51843 | inhibition, % at 6.75 µM | AID 504766 | 340,000 tested, 0.99% active | HEK293 Gal4-DAX1 luciferase reporter, luminescence;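 active = inhibition above the mean over all tested compounds plus 3 SD, cut at about 4.2% in these data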;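 also: 0% = DAX1-transfected cells with DMSO and 100% = empty-vector control cells with DMSO; inhibition shows as a rise in luminescence from relieved DAX1 repression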
# Target sequence (P51843 207-470 limits assumed): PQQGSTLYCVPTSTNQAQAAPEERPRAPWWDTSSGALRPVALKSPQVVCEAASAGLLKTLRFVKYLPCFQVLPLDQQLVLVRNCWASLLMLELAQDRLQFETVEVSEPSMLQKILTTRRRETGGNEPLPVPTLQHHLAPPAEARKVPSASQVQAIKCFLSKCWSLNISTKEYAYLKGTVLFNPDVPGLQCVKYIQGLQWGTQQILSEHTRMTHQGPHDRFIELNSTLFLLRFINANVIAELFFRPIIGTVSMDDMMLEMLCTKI
# DAX1 inh-2 – inhibitors of DAX1 repression of SF-1 activated StAR promoter. inhibition, % at 6.8 µM. 370,000 tested, 1.1% active. HEK293T StAR-luciferase reporter, SF-1/DAX-1 repression relief;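 active = inhibition above the mean over all tested compounds plus 3 SD, cut at about 3.6% in these data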;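 also: 0% = DAX-1 cells with DMSO and 100% = cells lacking DAX-1 with DMSO; higher inhibition means more luminescence from relief of DAX-1 repression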
# ssDAF12 agonist – S. stercoralis DAF-12 activation, primary screen; activation, % at 6.8 µM; HEK293 ssDAF-12/GRIP1 lit1-tk-luc reporter, luminescence; % of 3 µM dafachronic acid response; 370,000 tested, 1% active;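 active = activation above the mean over all tested compounds plus 3 SD, cut at about 0.9% in these data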;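 also: 0% = DMSO-only wells and 100% = 3 µM delta7-dafachronic acid wells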
# hcDAF-12 act – H. contortus DAF-12 activation, primary screen; HEK293 hcDAF-12 lit1-tk-luc reporter, luminescence; 0% DMSO, 100% Δ7-dafachronic acid; activation, % at 6.8 µM; 370,000 tested, 1.4% active;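 active = activation above the mean of all tested compounds plus 3 SD, cut at about 5.5% in these data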;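 also: 100% = response to 3 µM Δ7-dafachronic acid high control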
# LXRb hcDAF ctr – counter-screen for hcDAF-12 agonists: agonists of human LXR-beta; shares compounds with hcDAF-12 act; HEK293 Gal4-LXR tk-luc reporter, luminescence, 24 h; normalized: DMSO 0%, positive control 100%; activation, % at 6.8 µM; 3,400 tested, under 10 active;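 active = mean percent activation of the reporter above a cutoff set as the average over tested compounds plus their standard deviation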
# hcDAF12 ag – hcDAF-12 agonism, confirmation assay. shares compounds with hcDAF-12 act. HEK293 hcDAF-12 lit1-tk-luc reporter, luminescence; % of Δ7-dafachronic acid response. activation, % at 6.8 µM. 3,400 tested, 61% active;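 active = mean activation across triplicate tests above the threshold derived from the earlier primary screen, cut at about 5.5% in these data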;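 also: 0% = DMSO only wells and 100% = 3 µM Δ7-dafachronic acid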
# An asterisk follows results filed as active; / = not tested or not shown; ! = repeats disagree.
SMILES,hgDAF12 agonist,DAX1 inh-1,DAX1 inh-2,ssDAF12 agonist,hcDAF-12 act,LXRb hcDAF ctr,hcDAF12 ag
O=[N+]([O-])c1cccc(NCCCN2CCC(C(O)(c3ccccc3)c3ccccc3)CC2)c1,1,/,0,-1,1,/,/
O=C(CSc1ccc2nc(-c3ccccc3)cn2n1)NCC1CCCO1 (centres undefined),4,0,1,0,1,/,/
CC(C)c1ccc(S(=O)(=O)N2CCN(CC(=O)c3ccc(O)c(O)c3)CC2)cc1,1,-1,0,-1,0,/,/
Cc1c(/C=N\NC(=O)c2c[nH]c3ccccc23)cnn1C,1,0,1,1.7*,9.4*,0,2
Cc1cc(-c2n[nH]c(=S)n2N=Cc2ccc(-c3ccccc3)cc2)n[nH]1,1,/,-1,-1,0,/,/
Brc1ccccc1-c1nnc(SCc2nc3ccccc3s2)o1,11*,1,3,2.5*,12*,1,9.6*
Cc1ccc(C2c3[nH]c4ccccc4c3C[C@H]3C(=O)N(c4ccccc4C(=O)N4CCC(C(=O)O)CC4)C(=O)N23)cc1 (some centres undefined),4,4,3,0,9.6*,0,3
CCCC(=O)Nc1ccc(C(=O)COC(=O)C2CC2)cc1,4,0,2,-1,0,/,/
COc1ccc(C(=O)Nc2ccccc2C(=O)Nc2ccccc2C(=O)O)cc1,0,2,0,0,-1,/,/
Cn1c2ccc(F)cc2c2nc3ccccc3nc21,3,2,0,1,7.1*,0,8.3*
O=C(NCCc1c[nH]c2ccccc12)c1cnccn1,3,0,0,3.4*,6.7*,0,4
CCc1ccc(-c2nc(-c3ccncc3)no2)cc1,11*,1,3,1,8.2*,2,8.3*
Cc1ccc(Nc2nnc(SC/C(O)=C(\C#N)c3nc4ccccc4[nH]3)s2)c(C)c1,1,1,0,0,9.4*,0,5
COc1cc(C(C#N)N2N=C(c3ccccc3)CC2c2ccccc2)ccc1O (centres undefined),12*,1,1,1.4*,7.9*,0,3
Clc1nc(-c2ccccn2)nc2scc(-c3ccccc3)c12,14*,1,2,0,12*,1,6.6*
O=S(=O)(Nc1ccc2ccccc2n1)c1ccccc1Cl,1,0,0,-1,-1,/,/
O=C(NCCc1ccccc1)OCc1cn(-c2ccc(F)cc2)nn1,-1,/,0,0,-2,/,/
CN(N=Cc1ccccc1O)c1ccc2ccccc2n1,12*,4,2,2.4*,8.6*,2,12*
O=[N+]([O-])c1cccc(N=NNc2cccc([N+](=O)[O-])c2)c1,0,0,1,-1,-1,/,/
COc1ccc(S(=O)(=O)N2CCCC2CNC(=O)C(=O)Nc2ccc(C)cc2)cc1 (centres undefined),0,0,-2,-1,-3,/,/
NC(=O)CC(NC(=O)c1cccc(Br)c1)c1ccc(NC2CCCCCCCCCCC2)c([N+](=O)[O-])c1 (centres undefined),-2,2,0,-1,0,/,/
Cc1ccc(CN=C2Nc3ccccc3CS2)cc1,15*,1,4.1*,0,9.7*,2,10*
COc1cccc(/C=C2/SC(=S)N(CC(=O)NNC(=O)c3ccccc3OC)C2=O)c1,2,0,0,0,8.5*,0,5
CCOC(=O)Cc1cc(=O)n2[nH]c(-c3ccccc3)cc2n1,/,0,/,/,/,/,/
CC(C)NC(=O)N[C@H]1C[C@@H]2O[C@H](CO)CC[C@@H]2O[C@@H]1CCc1ccc(-c2ccc(F)cc2)cc1,-2,/,-1,-1,-1,/,/
O=C(Nc1ccc(F)c([N+](=O)[O-])c1)C(=O)c1c(O)[nH]c2ccccc12,2,4,0,0,6.9*,0,4
O=C(O)c1ccc(N/N=C/c2cc(Br)cs2)cc1,6,-3,1,1.0*,12*,1,9.0*
CC(=O)NCCC(=O)N1CCc2c([nH]c3ccccc23)C1c1cccc(C)c1 (centres undefined),9,1,0,0,7.1*,0,7.6*
Cc1nn2c3ccccc3nc2c2ccccc12,5,1,1,1,7.5*,0,7.1*
